Reference: ChEMBL document CHEMBL1201862, “PubChem BioAssay data set” (2004)
“And” between values parts separate entries of the source, which are not always exact repeats. Identical values can stand only once.

Test: M. tuberculosis growth inhibition, dose response, purified and synthesized samples, set 9 (AID 602435); call rule not given here
Assay type: functional
In the case of `CC1CCN(C(=O)c2ccc(CNc3c(N4CCCC4)c(=O)c3=O)cc2)CC1`, the IC90 is reported as > 50 µM (active). With `CC(C)CCNC(=O)CSc1nc2c(c(=O)[nH]1)CCCCC2` the IC90 was > 100 µM (active). In the case of `CC1CC(C)CN(C(=O)C2CCC(CNc3c(N4CCCCC4)c(=O)c3=O)CC2)C1` (configuration not stated), the IC90 is reported as > 75 µM (active) and > 50 µM (active). In the case of `O=C(c1ccc(CNc2c(N3CCCC3)c(=O)c2=O)cc1)N1CCN(c2ccccc2)CC1`, the IC90 is reported as > 83.3 µM (active). For `O=C(c1ccc(CNc2c(N3CCCC3)c(=O)c2=O)cc1)N1CC=C(c2ccccc2)CC1`, the IC90 was > 44.6 µM (active) and > 50 µM (active). For `Cc1cccc(N2CCN(C(=O)c3ccc(CNc4c(N5CCC(C)CC5)c(=O)c4=O)cc3)CC2)c1C`, the IC90 was > 50 µM (active). With `CC1CCCN(C(=O)C2CCC(CNc3c(N4CCCCC4)c(=O)c3=O)CC2)C1` (configuration not stated) the IC90 was > 50 µM (active). In the case of `O=C(C1CCC(CNc2c(N3CCCCC3)c(=O)c2=O)CC1)N1CCCCC1` (configuration not stated), the IC90 is reported as > 50 µM (active). With `CC(C)OC(=O)CSc1ncnc2c1cnn2-c1ccccc1` the IC90 was > 100 µM (active). In the case of `O=C(c1ccc(CNc2c(N3CCCC3)c(=O)c2=O)cc1)N1CCC(c2ccccc2)CC1`, the IC90 is reported as > 100 µM (active). With `O=C(c1ccc(CNc2c(N3CCCC3)c(=O)c2=O)cc1)N1CCc2ccccc2C1` the IC90 was > 50 µM (active). For `COc1ccc(N2CCN(C(=O)c3ccc(CNc4c(N5CCOCC5)c(=O)c4=O)cc3)CC2)cc1`, the IC90 was > 73.2 µM (active) and > 39 µM (active). For `CC1CCCN(C(=O)c2ccc(CNc3c(N4CCCCC4)c(=O)c3=O)cc2)C1` (configuration not stated), the IC90 was > 50 µM (active). For `CC(=O)c1ccc(NC(=O)c2ccc(CNc3c(N4CCOCC4)c(=O)c3=O)cc2)cc1`, the IC90 was > 50 µM (active). With `CC1CC(C)CN(C(=O)c2ccc(CNc3c(N4CCCC4)c(=O)c3=O)cc2)C1` (configuration not stated) the IC90 was > 50 µM (active). With `O=C(NCCc1ccc(Cl)cc1)C1CCC(CNc2c(N3CCCCC3)c(=O)c2=O)CC1` (configuration not stated) the IC90 was > 50 µM (active). For `O=C(c1ccc(CNc2c(N3CCOCC3)c(=O)c2=O)cc1)N1CCN(c2ccccc2)CC1`, the IC90 was > 100 µM (active).
